PLCb3 inh – PLC-beta3 (human) inhibition, primary screen; Q01970; Purified PLC-beta3, fluorogenic substrate, fluorescence; inhibition, % at 12.2 µM; actives 0.18% (n = 370,000); AID 720704; in the data active = inhibition above about 11%;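 note: 0% = median of compound wells on plate and 100% = full blocker control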
ADAM10 inh – inhibits human ADAM10 | recombinant ADAM10, EDANS/DABCYL FRET peptide cleavage, 3 h | O14672 | inhibition, % at 7 µM | actives 0.62% (n = 370,000);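 active = inhibition above a per-campaign cutoff equal to the mean of compounds falling between control-based bounds plus 3 SD, cut at about 20% in these data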;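 note: 0% = DMSO wells while the 100% control is not disclosed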
PLCg1 inh – blocks human PLC-gamma1 enzyme activity; AID 720700; P19174; purified PLC-gamma1, fluorogenic substrate, fluorescence; actives 0.84% (n = 370,000); inhibition, % at 12.2 µM; in the data active = inhibition above about 9.5%
Target sequence (P19174 whole entry, looked up): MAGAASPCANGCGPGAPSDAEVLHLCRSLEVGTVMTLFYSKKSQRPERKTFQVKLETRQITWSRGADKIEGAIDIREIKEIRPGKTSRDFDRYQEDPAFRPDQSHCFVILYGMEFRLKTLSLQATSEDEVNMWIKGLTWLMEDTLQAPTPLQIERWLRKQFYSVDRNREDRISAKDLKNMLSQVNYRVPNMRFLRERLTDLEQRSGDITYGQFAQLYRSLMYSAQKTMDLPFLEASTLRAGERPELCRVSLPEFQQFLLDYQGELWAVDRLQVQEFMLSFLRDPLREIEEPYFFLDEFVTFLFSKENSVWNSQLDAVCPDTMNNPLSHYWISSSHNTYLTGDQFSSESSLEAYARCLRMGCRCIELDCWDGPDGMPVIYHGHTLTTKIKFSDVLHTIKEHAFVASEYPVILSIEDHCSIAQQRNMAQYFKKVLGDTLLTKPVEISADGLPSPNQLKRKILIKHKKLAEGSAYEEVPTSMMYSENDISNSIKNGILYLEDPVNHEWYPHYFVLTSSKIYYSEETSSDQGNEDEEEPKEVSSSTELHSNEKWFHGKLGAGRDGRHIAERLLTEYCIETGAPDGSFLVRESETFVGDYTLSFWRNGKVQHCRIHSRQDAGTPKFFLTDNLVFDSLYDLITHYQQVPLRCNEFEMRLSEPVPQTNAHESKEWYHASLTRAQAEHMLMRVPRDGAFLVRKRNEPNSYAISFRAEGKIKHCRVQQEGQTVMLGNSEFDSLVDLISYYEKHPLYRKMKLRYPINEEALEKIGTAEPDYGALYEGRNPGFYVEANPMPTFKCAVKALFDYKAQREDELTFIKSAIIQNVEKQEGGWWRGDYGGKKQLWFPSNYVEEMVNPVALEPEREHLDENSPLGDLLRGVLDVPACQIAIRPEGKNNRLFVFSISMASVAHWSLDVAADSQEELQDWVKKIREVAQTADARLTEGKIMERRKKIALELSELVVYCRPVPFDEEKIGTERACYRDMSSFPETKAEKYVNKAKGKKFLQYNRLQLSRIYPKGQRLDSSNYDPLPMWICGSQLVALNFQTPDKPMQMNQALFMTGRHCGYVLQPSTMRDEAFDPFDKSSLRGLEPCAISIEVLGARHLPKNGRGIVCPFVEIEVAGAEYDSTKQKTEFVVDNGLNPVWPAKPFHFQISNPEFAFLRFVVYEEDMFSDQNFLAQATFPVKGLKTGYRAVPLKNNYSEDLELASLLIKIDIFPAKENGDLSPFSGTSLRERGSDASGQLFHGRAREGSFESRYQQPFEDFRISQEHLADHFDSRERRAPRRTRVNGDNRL
KLK7 zymogen act – activators of human kallikrein-7 zymogen | P49862 | purified proKLK7, EDANS-DABCYL substrate fluorescence; 100% is mature enzyme control, 0% vehicle | activation, % at 7 µM | actives 0.9% (n = 370,000) | AID 652039;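 active = activation above the mean of all tested compounds plus 3 SD, computed per campaign excluding outliers beyond control limits, cut at about 13% in these data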
ADAM17 inh – ADAM17 inhibition, QFRET primary screen; recombinant ADAM17, EDANS/DABCYL FRET peptide cleavage; inhibition, % at 6.95 µM; actives 0.83% (n = 370,000); AID 720648;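 active = inhibition above the mean of compounds lying between control limits plus 3 SD, set per campaign, cut at about 8.5% in these data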;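 note: 0% = DMSO-only wells as the low control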
ADAM10 ctr – ADAM10 inhibition, counter-screen for ADAM17 exosite hits. inhibition, % at 6.95 µM. shares compounds with ADAM17 inh. recombinant ADAM10, EDANS/DABCYL FRET peptide cleavage, 3 h. AID 743256. actives 47% (n = 2,900);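 active = mean inhibition over the triplicate runs exceeds the activity threshold set in the earlier primary screen, cut at about 20% in these data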;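 note: 0% = DMSO wells and 100% = marimastat wells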
ADAM17 confirm – human ADAM17 inhibition, confirmation | actives 65% (n = 2,900) | inhibition, % at 6.95 µM | recombinant ADAM17, EDANS/DABCYL QFRET peptide cleavage | shares compounds with ADAM17 inh | AID 743257;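 active = mean inhibition across replicates above the hit cutoff set in the primary screen, cut at about 8.5% in these data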;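 note: 0% = DMSO wells and 100% = marimastat wells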
The depositor's hits bear a star. This is a sample that favours compounds with a hit; in the whole collection about 2.9% have one here.

Screening COc1ccc(C)cc1NC(=O)CSc1nnc(COc2ccc(Cl)cc2)n1Cc1ccco1 returned PLCb3 inh -2, ADAM10 inh 20, PLCg1 inh 0, KLK7 zymogen act 0, ADAM17 inh 11*, ADAM10 ctr 32* and ADAM17 confirm 18*.
`CS(=O)(=O)c1ccccc1-c1nc(-c2ccc(C(F)(F)F)cc2)no1` gave PLCb3 inh 6, ADAM10 inh 18, PLCg1 inh 6, KLK7 zymogen act 0, ADAM17 inh 8.7*, ADAM10 ctr 9 and ADAM17 confirm 5.
`Cc1ccc(Cc2c(-c3cccc(Cl)c3)nc3c(C)cc(Br)cn23)cc1` gave PLCb3 inh -4, ADAM10 inh -11, PLCg1 inh -5, KLK7 zymogen act 0 and ADAM17 inh -1.
For Cc1onc(-c2ccccc2)c1CNC(=O)Nc1ccc(C(F)(F)F)cc1 the results were PLCb3 inh -5, ADAM10 inh 18, PLCg1 inh 3, KLK7 zymogen act 0, ADAM17 inh 9.1*, ADAM10 ctr 27* and ADAM17 confirm 16*.
`CN1CC=C(c2ccccc2)N(c2ccc(Br)cc2)C1=O` gave PLCb3 inh -1, ADAM10 inh -1, PLCg1 inh -3, KLK7 zymogen act 1 and ADAM17 inh 0.
COc1ccc([N+](=O)[O-])cc1NC(=O)C(C)OC(=O)c1ccccc1C(=O)c1ccc(Cl)cc1 (stereo not drawn) was read as PLCb3 inh 3, ADAM10 inh 13, PLCg1 inh 0, KLK7 zymogen act 0, ADAM17 inh 8.8*, ADAM10 ctr 46* and ADAM17 confirm 18*.
Cc1ccc2nc3n(c(=O)c2c1)-c1ccc(Cl)cc1C(=O)NC3Cc1ccccc1 (stereo not drawn) was read as PLCb3 inh -8, ADAM10 inh 2, PLCg1 inh 1, KLK7 zymogen act -1, ADAM17 inh 11*, ADAM10 ctr -9 and ADAM17 confirm -1.
For CCN(C(=O)CCNC(=O)Cn1cnc2ccccc2c1=O)c1cccc(Cl)c1 the results were PLCb3 inh -7, ADAM10 inh 13, PLCg1 inh 2, KLK7 zymogen act 0 and ADAM17 inh -5.
Screening O=C1N[C@H](Cc2ccccc2)COC(=O)[C@H](Cc2ccc(F)cc2)CC/C=C/C[C@H]1CC(=O)N(CCO)Cc1ccccc1 returned PLCb3 inh -4, ADAM10 inh 7, PLCg1 inh -2, KLK7 zymogen act 1, ADAM17 inh 8.7*, ADAM10 ctr 21* and ADAM17 confirm 11*.
Screening Cc1cc(=O)n(Cc2ccc(OC(C)C)cc2)c(=S)[nH]1 returned PLCb3 inh -3, ADAM10 inh 7, PLCg1 inh 6, KLK7 zymogen act 0, ADAM17 inh 10*, ADAM10 ctr 14 and ADAM17 confirm 9.9*.
`CC(=O)O[C@@H]1C=C[C@@H](C#Cc2ccc(C(C)(C)C)cc2)O[C@@H]1COC(=O)Nc1ccccc1` gave PLCb3 inh 7, ADAM10 inh 13, PLCg1 inh 2, KLK7 zymogen act 0, ADAM17 inh 13*, ADAM10 ctr 29* and ADAM17 confirm 13*.
For C=CC[C@@H](CC(=O)NCCO)C(=O)N[C@H](COC(=O)[C@@H](CC=C)Cc1ccc(F)cc1)Cc1c[nH]c2ccccc12 the results were PLCb3 inh 0, ADAM10 inh -13, PLCg1 inh 1, KLK7 zymogen act 0 and ADAM17 inh 2.
For COc1ccc(NC(=O)c2cc(-c3cc(Cl)ccc3C)n[nH]2)c(OC)c1 the results were PLCb3 inh -4, ADAM10 inh 16, PLCg1 inh -1, KLK7 zymogen act -1, ADAM17 inh 9.9*, ADAM10 ctr 23* and ADAM17 confirm 11*.
Screening O=C(NC(=S)NNC(=O)c1cc2ccccc2cc1O)c1ccco1 returned PLCb3 inh -37, ADAM10 inh 17, PLCg1 inh -35, KLK7 zymogen act 1, ADAM17 inh 9.3*, ADAM10 ctr 4 and ADAM17 confirm 6.
`CCCCN1C[C@H](c2ccc(OC)cc2)[C@@H](CC(=O)Nc2ccc(Br)cc2)C1=O` gave PLCb3 inh 7, ADAM10 inh 10, PLCg1 inh 8, KLK7 zymogen act 0, ADAM17 inh 14*, ADAM10 ctr 4 and ADAM17 confirm 4.
For CCC(=O)Nc1c(C)nn(-c2ccc(C)c(C)c2)c1C the results were PLCb3 inh 2, ADAM10 inh -5, PLCg1 inh 3, KLK7 zymogen act 0 and ADAM17 inh -1.
Screening O=C(NCC1CCN(C(=O)C(=O)c2cc3ccccc3o2)CC1)c1ccc2c(c1)OCO2 returned PLCb3 inh 1, ADAM10 inh 2, PLCg1 inh 0, KLK7 zymogen act 0 and ADAM17 inh -1.
Screening O=C(CN1CCCc2ccccc21)NCc1ccc(Cl)cc1 returned PLCb3 inh -22, ADAM10 inh -29, PLCg1 inh -16, KLK7 zymogen act 0 and ADAM17 inh -8.
`CCOC(=O)N1CCN(C(=O)C[C@H]2C[C@@]3(C(=O)OC)C(=C[C@H](COCc4ccccc4)O[C@@H]3C)N(Cc3ccccc3)C2=O)CC1` gave PLCb3 inh -1, ADAM10 inh 4, PLCg1 inh -1, KLK7 zymogen act 0 and ADAM17 inh 1.
`CC1(c2nnc(-c3cccc(Cl)c3)o2)CC(c2ccc(F)cc2)=NO1` (stereo not drawn) gave PLCb3 inh 4, ADAM10 inh 10, PLCg1 inh 8, KLK7 zymogen act 0, ADAM17 inh 11*, ADAM10 ctr -3 and ADAM17 confirm 3.
For O=S(=O)(Nc1ccc2c(c1)OCCO2)c1ccc(F)c(F)c1 the results were PLCb3 inh -6, ADAM10 inh 2, PLCg1 inh 1, KLK7 zymogen act 0 and ADAM17 inh 0.
`COc1ccc(-c2c(-c3ccc(OCC(=O)NN)cc3O)n[nH]c2C(F)(F)F)cc1` gave PLCb3 inh 2, ADAM10 inh 19, PLCg1 inh 0, KLK7 zymogen act 0, ADAM17 inh 12*, ADAM10 ctr 10 and ADAM17 confirm 8.
Screening COc1ccc(OC)c(NC(=O)C(C)SCc2nc3sc(C)c(C)c3c(=O)[nH]2)c1 (stereo not drawn) returned PLCb3 inh -5, ADAM10 inh -1, PLCg1 inh -2, KLK7 zymogen act 0 and ADAM17 inh -2.
CC(=O)c1ccc(NC(=O)CSc2nnc(-c3ccco3)c(-c3ccco3)n2)cc1 was read as PLCb3 inh -23, ADAM10 inh -6, PLCg1 inh -14, KLK7 zymogen act 0 and ADAM17 inh -1.

From PubChem BioAssay
